For 15 molecules, Potency results are on record in PubChem BioAssay (NCATS).

Test [1] is described as follows: qHTS for Inhibitors of the Functional Ribonucleoprotein Complex (vRNP) of Lymphocytic Choriomeningitis Arenaviruses (LCMV): Viability assay - alamar blue signal for LCMV Primary Screen (AID 1347085; calls by dose curve; tested in HEK293 reporter line; also: nearly all actives have a fitted effect of over 80% in size). On the technique in general: Quantitative high-throughput screening tests each substance at several concentrations.
The target of test [2] is Nucleoprotein (Lymphocytic choriomeningitis virus (strain Armstrong)) (UniProt P09992). The test is described as follows: qHTS for Inhibitors of the Functional Ribonucleoprotein Complex (vRNP) of Lymphocytic Choriomeningitis Arenaviruses (LCMV): LCMV Primary Screen - GLuc reporter signal (AID 1347086; calls by dose curve; also: nearly all actives have a fitted effect of over 70% in size).
Nucleoprotein (Lymphocytic choriomeningitis virus (strain Armstrong)), sequence (P09992 whole entry, looked up): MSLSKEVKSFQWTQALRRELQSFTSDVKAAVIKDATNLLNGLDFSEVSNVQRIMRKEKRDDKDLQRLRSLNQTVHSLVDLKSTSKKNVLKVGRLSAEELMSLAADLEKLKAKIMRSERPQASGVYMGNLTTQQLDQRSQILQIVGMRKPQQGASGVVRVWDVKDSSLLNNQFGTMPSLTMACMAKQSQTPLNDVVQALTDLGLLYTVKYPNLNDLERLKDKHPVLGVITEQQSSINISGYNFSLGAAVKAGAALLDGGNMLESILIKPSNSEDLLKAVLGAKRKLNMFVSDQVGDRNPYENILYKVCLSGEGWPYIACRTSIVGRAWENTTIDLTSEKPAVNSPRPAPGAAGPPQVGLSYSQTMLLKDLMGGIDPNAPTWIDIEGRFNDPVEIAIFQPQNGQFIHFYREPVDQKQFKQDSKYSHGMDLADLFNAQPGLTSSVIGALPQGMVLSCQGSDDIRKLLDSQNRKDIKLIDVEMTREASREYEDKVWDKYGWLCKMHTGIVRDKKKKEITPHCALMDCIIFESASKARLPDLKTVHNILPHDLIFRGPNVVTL
Test [3] is described as follows: qHTS of pediatric cancer cell lines to identify multiple opportunities for drug repurposing: Primary screen for U-2 OS cells (AID 1347096). Also: nearly all actives have a fitted effect of over 50% in size. In outline:
(§1)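 Viability after 48 h compound treatment at 37C, 500-1,000 cells/well, read as ATP luminescence with CellTiter-Glo. Primary screens used 11-point (MIPE, 0.78 nM-46 µM) or 8-point (NPC, 0.59 nM-46 µM) final concentrations; follow-up screens used 11-point dilutions.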

Test [4] is described as follows: qHTS of pediatric cancer cell lines to identify multiple opportunities for drug repurposing: Primary screen for Saos-2 cells (AID 1347097). Also: nearly all actives have a fitted effect of over 40% in size. Summed up:
(§2)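 Luminescence from CellTiter-Glo served as readout of metabolically active cells after 48 h compound exposure. Titrations: MIPE 11-point, from 0.78 nM; NPC 8-point, from 0.59 nM (final). Concentration-response curves came straight from the primary screen.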

The nature of test [5]: qHTS of pediatric cancer cell lines to identify multiple opportunities for drug repurposing: Primary screen for control Hh wild type fibroblast cells (AID 1347106). Also: nearly all actives have a fitted effect of over 55% in size. In outline: as §1
The nature of test [6]: qHTS of pediatric cancer cell lines to identify multiple opportunities for drug repurposing: Primary screen for TC32 cells (AID 1347089). Also: nearly all actives have a fitted effect of over 60% in size. In outline:
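Measured quantity: luminescence from CellTiter-Glo, reflecting metabolically active TC32 cells following 48 h of compound. Curves came straight from multi-point titrations, with 8 or 11 points in primary and 11 in confirmatory screening.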

A short description of test [7]: qHTS of pediatric cancer cell lines to identify multiple opportunities for drug repurposing: Primary screen for DAOY cells (AID 1347090). Also: nearly all actives have a fitted effect of over 55% in size. Summed up:
(§3)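 Viability measured as metabolically active cells via CellTiter-Glo luminescence following 48 hours of compound exposure, 11-point dilutions in confirmatory testing. 500-1,000 cells/well plated 5 hours before dosing; controls were DMSO and 2.3 µM bortezomib.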

The nature of test [8]: qHTS of pediatric cancer cell lines to identify multiple opportunities for drug repurposing: Primary screen for SJ-GBM2 cells (AID 1347091). In outline:
as §3

A short description of test [9]: qHTS of pediatric cancer cell lines to identify multiple opportunities for drug repurposing: Primary screen for A673 cells (AID 1347092). Also: nearly all actives have a fitted effect of over 45% in size. Summed up:
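Cells are plated, rested 5 h, dosed by pintool, incubated 48 h, then lysed with CellTiter-Glo and read by luminescence. DMSO is the neutral control; bortezomib at 2.3 uM final is the positive control.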

A short description of test [10]: qHTS of pediatric cancer cell lines to identify multiple opportunities for drug repurposing: Primary screen for SK-N-MC cells (AID 1347093). In outline:
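Metabolically active cells were quantified by ATP-dependent luminescence (CellTiter-Glo, 15 min at room temperature) following 48 h treatment. Cells had been plated at 500-1,000 per well and settled for 5 h beforehand.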

Test [11] can be described thus: qHTS of pediatric cancer cell lines to identify multiple opportunities for drug repurposing: Primary screen for BT-37 cells (AID 1347094). In outline: as §2
Test [12] in a line: qHTS of pediatric cancer cell lines to identify multiple opportunities for drug repurposing: Primary screen for NB-EBc1 cells (AID 1347095). Summed up:
as §2

Test [13] in a line: qHTS of pediatric cancer cell lines to identify multiple opportunities for drug repurposing: Primary screen for SK-N-SH cells (AID 1347098). Also: nearly all actives have a fitted effect of over 65% in size. Summed up: (§4)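 Cells (500-1,000/well) rested 5 h, then received compounds for 48 h; metabolically active cells were measured by CellTiter-Glo luminescence. Final concentrations spanned up to 46 µM (MIPE, 11-point) or 0.59 nM-46 µM (NPC, 8-point) in primary screens, 11-point in follow-ups.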

Test [14] is described as follows: qHTS of pediatric cancer cell lines to identify multiple opportunities for drug repurposing: Primary screen for NB1643 cells (AID 1347099). Also: nearly all actives have a fitted effect of over 50% in size. In outline:
as §2

The nature of test [15]: qHTS of pediatric cancer cell lines to identify multiple opportunities for drug repurposing: Primary screen for LAN-5 cells (AID 1347100). In outline:
as §1

Test [16] can be described thus: qHTS of pediatric cancer cell lines to identify multiple opportunities for drug repurposing: Primary screen for BT-12 cells (AID 1347101). Also: nearly all actives have a fitted effect of over 25% in size. Summed up:
as §4

The nature of test [17]: qHTS of pediatric cancer cell lines to identify multiple opportunities for drug repurposing: Primary screen for Rh18 cells (AID 1347102). Also: nearly all actives have a fitted effect of over 65% in size. In outline: as §1
Test [18] is described as follows: qHTS of pediatric cancer cell lines to identify multiple opportunities for drug repurposing: Primary screen for MG 63 (6-TG R) cells (AID 1347105). Also: nearly all actives have a fitted effect of over 50% in size. In outline:
as §2

Test [19] is described as follows: qHTS of pediatric cancer cell lines to identify multiple opportunities for drug repurposing: Primary screen for OHS-50 cells (AID 1347103). Also: nearly all actives have a fitted effect of over 40% in size. In outline: as §4
Test [20] in a line: qHTS of pediatric cancer cell lines to identify multiple opportunities for drug repurposing: Primary screen for RD cells (AID 1347104). Also: nearly all actives have a fitted effect of over 55% in size. In outline: as §2

Results filed as inconclusive are left out. Active and inactive are the calls of the source. Unless noted, calls follow the shape of the dose curve; as a rule, active = well fitted curve in the direction sought with a large enough effect; inconclusive = small, poorly fitted or top-dose-only effect, or another doubt; inactive = no such curve, though single readings can be large; an effect the other way counts as inactive or inconclusive.
Potency is read from the fitted curve at half-maximal effect.

In the case of `O=C1C=CC[C@@H]2[C@H]3CCCN4CCC[C@@H](CN12)[C@@H]34`, the Potency entry in test [1], in test [2], in test [3], in test [4] and in [5] was “inactive” throughout.
Turning to `Clc1ccc(C(c2ccc(Cl)cc2)n2cc[n+](CC(OCc3ccc(Cl)cc3Cl)c3ccc(Cl)cc3Cl)c2)cc1` (stereo not given), the Potency in test [2] was 15.3 µM (active).
Take `CCn1c(-c2nonc2N)nc2cnc(Oc3cccc(NC(=O)c4ccc(OCCN5CCOCC5)cc4)c3)cc21`: in test [2], the Potency is 17.2 µM (active).
Take `C[C@@]12OC(=O)[C@]1([C@@H](O)[C@@H]1C=CCCC1)NC(=O)[C@H]2CCCl`: the Potency in test [1] is 24.3 µM (active); in [6] it was 7.39 µM (active); in test [7] it was 0.118 µM (active); in [8] it was 0.0105 µM (active); in test [9], 0.0469 µM (active); in test [10], 0.0083 µM (active). Moreover, the Potency in test [11] is 0.0968 µM (active); in [12], 0.0105 µM (active); in test [3], 0.235 µM (active); in test [4], 0.0372 µM (active); in test [13] it was 0.171 µM (active); in test [14], 0.0743 µM (active). In addition, the Potency is 0.0526 µM (active) in test [15]; 0.137 µM (active) in test [16]; 0.0526 µM (active) in test [17]; 0.0296 µM (active) in test [18]; 0.0935 µM (active) in test [5].
Turning to `CC(C)C[C@H](NC(=O)CNC(=O)c1cc(Cl)ccc1Cl)B(O)O`, the Potency in [2] was 3.06 µM (active).
On the same count and under the same terms, the result for `CC[C@H](CO)Nc1nc(NCc2ccccc2)c2ncn(C(C)C)c2n1` reads “inactive”.
Regarding `COC(=O)[C@@H](N)CCCN=C(N)N[N+](=O)[O-]`, the Potency entry in [2], in test [6], in test [8], in test [11], in test [12] and in test [3] was “inactive” in each case. The Potency entry in [4], in test [15], in test [16], in test [17], in test [19] and in test [18] was “inactive” throughout. Further, the Potency in [10] is 6.62 µM (active); in [13] it was 6.07 µM (active); in [14], 9.35 µM (active).
`COc1ccc2c(c[n+](C)c3c4cc5c(cc4ccc23)OCO5)c1OC`: the Potency result in test [2] is “inactive”. The Potency was 23.5 µM (active) in [7]; 11.8 µM (active) in test [8]; 3.72 µM (active) in test [9]; 5.9 µM (active) in test [10]; 17.2 µM (active) in test [11]; 9.35 µM (active) in test [4]. Further, the Potency was 12.1 µM (active) in test [13]; 7.43 µM (active) in test [14]; 8.33 µM (active) in test [15]; 24.3 µM (active) in test [16]; 8.33 µM (active) in test [17]; 8.63 µM (active) in [19]. Also, the figures for the Potency in test [20] and in test [5] were 10.5 µM (active) and 26.4 µM (active), respectively.
Turning to `Cc1c(N)nc([C@H](CC(N)=O)NC[C@@H](N)C(N)=O)nc1C(=O)N[C@H](C(=O)N[C@@H](C)[C@H](O)[C@@H](C)C(=O)N[C@@H](C(=O)NCCc1nc(-c2nc(C(=O)NCCC[S+](C)C)cs2)cs1)[C@@H](C)O)C(O[C@H]1O[C@H](CO)[C@H](O)[C@@H](O)[C@@H]1O[C@H]1O[C@H](CO)[C@@H](O)[C@H](OC(N)=O)[C@H]1O)c1cnc[nH]1` (stereo not given in full), the Potency entry in [2], in test [3], in test [13] and in test [17] was “inactive” throughout. In addition, the Potency in test [6] was 4.15 µM (active); in test [8] it was 1.48 µM (active); in test [10] it was 0.833 µM (active); in test [11] it was 1.37 µM (active); in test [4], 1.66 µM (active); in test [14] it was 1.66 µM (active). Besides, the Potency is 0.526 µM (active) in test [15], 1.72 µM (active) in [19] and 0.59 µM (active) in [18].
As for `O=c1cccc2n1CC1CNC[C@H]2C1`, the Potency entry in test [2] and in test [6] was “inactive” each time. Further, the Potency is 18.7 µM (active) in test [7]; 5.9 µM (active) in test [8]; 4.69 µM (active) in [9]; 4.69 µM (active) in test [10]; 24.1 µM (active) in [13]; 5.9 µM (active) in test [14]. Besides, the values for the Potency in test [15], in test [17] and in test [20] were 2.96 µM (active), 3.32 µM (active) and 18.7 µM (active), respectively.
Consider `C=CCC1=C(C)C(OC(=O)C2C(C=C(C)C)C2(C)C)CC1=O` (stereo not given), for which the Potency result in [6], in test [13], in test [17], in [18] and in [5] was “inactive” throughout. The Potency in test [8] was 30.6 µM (active); in test [10], 38.6 µM (active); in test [12], 68.6 µM (active); in test [19], 28.2 µM (active).
`CC=C(C)C(=O)O[C@H]1C(C)=C2[C@@H]3OC(=O)[C@@](C)(O)[C@@]3(O)[C@@H](OC(=O)CCC)C[C@](C)(OC(C)=O)[C@@H]2[C@@H]1OC(=O)CCCCCCC`: the Potency in test [7] was 0.469 µM (active); in test [8], 0.0418 µM (active); in test [9] it was 0.0235 µM (active); in test [10], 0.0187 µM (active); in test [11], 0.0172 µM (active); in test [3], 0.296 µM (active). In addition, the Potency in test [4] was 0.0743 µM (active); in [13], 0.136 µM (active); in test [14], 0.0662 µM (active); in test [15], 0.0418 µM (active); in test [16], 0.0485 µM (active); in [17] it was 0.0132 µM (active). Moreover, the Potency in [19] is 0.0172 µM (active); in [20] it was 0.0209 µM (active); in test [18], 0.118 µM (active).
As to `O=C(Oc1ccc([N+](=O)[O-])cc1)N1CCN(Cc2cccc(Oc3ccccc3)c2)CC1`, the Potency in test [2] was 6.85 µM (active); in test [9], 18.7 µM (active); in [10], 18.7 µM (active); in test [18], 14.8 µM (active); in test [5], 3.32 µM (active). Moreover, the Potency result in [6], in [8], in test [11], in test [3], in test [15] and in test [17] was “inactive” in each case. Further, in [19], the Potency entry is “inactive”.
Take `CC(C)OC(=O)C1=CN(C(=O)c2ccc(F)c(F)c2)CC(C)(C)c2c1[nH]c1ccccc21`: in test [2], the Potency entry was “inactive”.
Consider `CO/C=C(/C(=O)OC)c1ccccc1Oc1cc(Oc2ccccc2C#N)ncn1`, for which the Potency is 10 µM (active) in [2]; 9.69 µM (active) in test [7]; 17.2 µM (active) in [10]; 27.3 µM (active) in test [12]; 21.7 µM (active) in [15]; 8.93 µM (active) in test [16]. In test [19], the Potency is 14.2 µM (active). The Potency entry in [5] was “inactive”.
